Most compounds without a hit are left out; they make up all but 1.3% or so of the library.
SRC2 inh = human SRC2 (NCOA2) inhibition; inhibition, % at 9 µM; AID 651957; HEK293 GAL4-SRC2 luciferase reporter, luminescence; Q15596; hit rate 0.17% among 370,000;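 active means inhibition above the mean inhibition of all tested compounds plus 3 SD, set per campaign, cut at about 52% in these data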;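 further: 0% = DMSO treated cells and 100% = cells given Gossypol at 36 µM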
NCOA1 inh = inhibits human SRC1 coactivator; HEK293 GAL4-SRC1 luciferase reporter, luminescence; inhibition, % at 3.6 µM; hit rate 0.12% among 360,000;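 active means inhibition above the campaign mean plus 3 SD, with each screening campaign given its own cutoff, cut at about 60% in these data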;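 further: 0% = DMSO treated cells and 100% = gossypol at 36 µM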
Gli-Sufu block = antagonists of Gli-Sufu signaling; hit rate 0.74% among 340,000; inhibition, % at 5 µM; Sufu-KO-LIGHT fibroblasts, Gli luciferase reporter luminescence;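 active means inhibition above about 55%, limit read from the data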;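 further: 0% = DMSO-treated cells and 100% = wells with medium but no cells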
COUP-TFII inh = inhibitors of human COUP-TFII (NR2F2); HEK293T NGFI-A luciferase reporter, luminescence; inhibition, % at 8.6 µM; hit rate 0.7% among 370,000; P24468; AID 686940;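 active means inhibition above a per-plate cutoff, mean inhibition of test wells between control levels plus 3 SD, cut at about 38% in these data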;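 further: cells cotransfected with COUP-TFII expression vector driving the NGFI-A reporter; 0% = median of COUP-TF2 test wells and 100% = reporter-only cells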
Target sequence (P24468 whole entry, looked up): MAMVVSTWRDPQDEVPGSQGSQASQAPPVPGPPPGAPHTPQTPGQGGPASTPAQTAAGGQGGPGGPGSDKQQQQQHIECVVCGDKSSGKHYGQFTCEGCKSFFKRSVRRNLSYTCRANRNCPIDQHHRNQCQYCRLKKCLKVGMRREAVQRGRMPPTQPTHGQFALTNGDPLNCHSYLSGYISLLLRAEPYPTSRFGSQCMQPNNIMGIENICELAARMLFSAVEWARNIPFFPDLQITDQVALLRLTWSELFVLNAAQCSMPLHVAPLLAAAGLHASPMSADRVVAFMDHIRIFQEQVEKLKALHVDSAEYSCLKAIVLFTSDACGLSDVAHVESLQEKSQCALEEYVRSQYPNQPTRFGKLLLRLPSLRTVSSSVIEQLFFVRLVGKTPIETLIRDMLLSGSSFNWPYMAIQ
SRC3 inh = human NCOA3 inhibition | Q9Y6Q9 | HEK293 GAL4-SRC3 luciferase reporter, luminescence | inhibition, % at 3.6 µM | hit rate 0.17% among 360,000 | AID 588352;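 active means inhibition above a per-campaign cutoff, the mean of all compounds plus 3 SD, cut at about 60% in these data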;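 further: 0% = DMSO-treated cells and 100% = gossypol-treated cells at 36 µM; higher means less SRC3-driven luciferase light from the GAL4 reporter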
NR5A2 inv ag = NR5A2 inverse agonism in reporter assay; AID 602396; HEK293T StAR-luciferase reporter, LRH-1 transfected, 24 h; hit rate 0.13% among 360,000; O00482; inhibition, % at 3.6 µM;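 active means inhibition above the mean inhibition of all tested compounds plus 3 SD, cut at about 73% in these data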;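 further: 0% = DMSO wells and 100% = reporter-only cells lacking LRH-1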
Gal4-VP16 ctr = counter-screen for COUP-TFII antagonists: inhibitors of VP16; AID 687007; inhibition, % at 8.5 µM; HEK293 Gal4-VP16 luciferase reporter, luminescence; hit rate 25% among 2,500; shares compounds with COUP-TFII inh; in the data active means inhibition above about 13%
NR2F2 inh conf = COUP-TFII (NR2F2) inhibition, confirmation assay | shares compounds with COUP-TFII inh | HEK293 NGFI-A luciferase reporter, luminescence | inhibition, % at 8.5 µM | hit rate 45% among 2,500;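 active means mean inhibition over three repeats above a set limit taken from the earlier primary screen, cut at about 38% in these data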;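 further: 100% = cells given the luciferase reporter alone without the COUP-TF2 vector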
Numbers without * were called inactive; . = no result given.

SMILES	SRC2 inh	NCOA1 inh	Gli-Sufu block	COUP-TFII inh	SRC3 inh	NR5A2 inv ag	Gal4-VP16 ctr	NR2F2 inh conf
CCOC(=O)CC[C@@H]1CC[C@]2(CCCN(C(=O)c3ccccc3)C2)O1	-9	.	.	10	.	.	.	.
COc1cc(CNc2ncnc3c2ncn3[C@H]2CN(Cc3ccc(-c4ccccc4)cc3)C[C@@H](CO)O2)cc(OC)c1OC	10	12	.	59*	13	33	4	48*
CCC(CO)Oc1cc(NCc2ccccc2O)c2ncn(C(C)C)c2c1 (stereo unspecified)	14	0	-9	43*	10	16	-10	40*
CCc1ccc(-c2cn3nc(C)c(C)nc3n2)cc1	59*	-30	-17	47*	-20	-52	-42	-13
CC[n+]1c(/C=C(\C)Nc2ccccc2)sc2ccccc21	4	-1	11	5	-8	-11	.	.
COc1cc(/C=C2\COC/C(=C\c3ccc(O)c(OC)c3)C2=O)ccc1O	-56	-13	1	63*	18	-16	13	19
O=C(NCCN1CCC(n2c(=O)[nH]c3cc(Cl)ccc32)CC1)c1ccc(F)cc1	16	.	.	6	.	.	.	.
COc1ccc2c(c1)C(C)=CC(C)(C)N2S(=O)(=O)c1ccc(NC(C)=O)cc1	28	1	47	-31	14	36	.	.
O=C(c1cc2c(s1)-c1ccccc1S(=O)(=O)C2)N1CCN(Cc2ccccc2)CC1	20	1	-3	39*	-2	14	-14	26
COC(=O)[C@]1(CNC(C)=O)CC(=O)N(Cc2ccc(Cl)cc2)[C@@H]1c1ccc(OC)cc1	11	.	.	-9	.	.	.	.
CCOc1ccc(-n2c(C)c(C(=O)OC)c3cc(O)ccc32)cc1	15	-19	-28	8	17	-10	.	.
CCOc1cc(CNc2ccc3c(c2)OCCO3)cc(Br)c1OC	48	48	0	51*	47	62	-27	38*
Cc1cc(S(=O)(=O)c2ccc(Cl)cc2)nc(S(=O)(=O)c2ccc(Cl)cc2)c1C#N	15	-114	.	45*	-11	-7	56*	62*
Nc1nonc1C(=O)NCCNCc1ccccc1OCc1ccccc1F	19	-13	19	-21	-7	11	.	.
COc1ccc(C(=O)OCCN2CCN(C3CN(Cc4cn(Cc5cccc(C)c5)nn4)S(=O)(=O)C3)CC2)cc1OC (stereo unspecified)	16	.	.	47*	.	.	-12	10
CCOC(=O)c1cnc(-n2nc(C)cc2C)nc1Nc1ccc(OC)cc1	-1	10	11	-9	1	20	.	.
COC(=O)[C@@H](C)NC(=O)C(Cc1ccc2c(c1)OCO2)NC(C)=O (stereo partly specified)	0	.	.	1	.	.	.	.
Cn1nc(C(C)(C)C)cc1C(=O)N1CCCCC1c1cc(C(=O)Nc2ccccc2Cl)no1 (stereo unspecified)	43	7	.	48*	10	13	0	17
COc1ccc2[nH]c3c(NCCCOC(C)C)ncnc3c2c1	-49	-81	-26	-26	-69	-116	.	.
C=CCOC(=O)Nc1snnc1C	-11	-2	-8	16	10	-4	.	.
COc1ccc(OC)c(S(=O)(=O)N/N=C\c2ccc3c(c2)OCO3)c1	-22	-63	-31	-8	-7	22	.	.
COc1ccc2[nH]c(=O)c3c(c2c1)OC(C)(C)C=C3	63*	47	-31	44*	44	20	0	25
CC(=O)N1CCCC(c2cc(C(=O)Nc3ccccc3)no2)C1 (stereo unspecified)	44	25	.	41*	31	33	17*	59*
CCOc1ccccc1C(=O)Nc1cc2c(cc1N1CCCC1)n(CC)c(=O)n2CC	-3	24	58*	41*	32	47	-3	22
COC(=O)C1CN(C2CCCC2)CCS(=O)(=O)N1Cc1cn(Cc2ccc(F)cc2)nn1 (stereo unspecified)	0	.	.	5	.	.	.	.

Screens from PubChem BioAssay.
